Compounds with a hit are over-represented: about 8% of the library has one in this group of screens.
FMDV antiviral = High Throughput Screening for Foot and Mouth Disease Virus Antivirals | FMDV antiviral cell-based qHTS | AID 1159524, 2015 | Potency, µM (titrated, usually from 57.9 µM), hits mostly inhibitors | 410,000 compounds, 1.2% hits; calls by dose curve; tested in HEK293T cells; further: read-out not given here; nearly all actives have a fitted effect of over 45% in size
HCV inh = qHTS Assay for Inhibitors of Hepatitis C Virus (HCV) | Potency, µM (titrated, usually from 41.8 µM), hits mostly inhibitors | Huh7.5.1 HCVcc-Cre infection, luciferase reporter, 44 h | AID 651820, 2012 | 340,000 compounds, 3.4% hits; active means well fitted inhibition curve with a large enough effect; inconclusive means small, poorly fitted or top-dose-only effect, or another doubt; inactive means no such curve, though single readings can be large or run the other way
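After 44 h co-culture of compound, cells and HCVcc-Cre (~0.5 moi), substrate is added for 15 min at room temperature and luciferase measured over 15 sec. Cells were seeded at 1,000/well and pre-cultured 4 h.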
Lassa entry inh = qHTS for Inhibitors of binding or entry into cells for Lassa Virus; Lassa virus pseudotype entry inhibition, cell reporter; Potency, µM (highest dose often 37.9 µM), most hits filed as inhibitors; 300,000 compounds, 1.2% hits; AID 540256, 2011; calls by dose curve; tested in HEK293 cells; further: nearly all actives have a fitted effect of over 50% in size
SARS PLP yeast = qHTS of Yeast-based Assay for SARS-CoV PLP. S. cerevisiae expressing SARS-CoV PLpro, growth rescue. Potency, µM (doses to about 32.9 µM), actives largely listed as activators. 330,000 compounds, 0.19% hits; calls by dose curve; further: nearly all actives have a fitted effect of over 55% in size
HCMV inh = qHTS Assay for inhibitors of the human cytomegalovirus (HCMV); HFF cells, HCMV-luciferase reporter, 72 h; hits give low values; activity change, negative = inhibition, % at 57.5 µM; 410,000 compounds, 4.5% hits; in the data active means activity change below about -60%; inconclusive means no clear call, values can overlap the other calls; inactive means above about -39%
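Cell-based, HFFs, 1000 cells/well, 16 h 37C; cpds in DMSO + HCMV-luc, MOI 1 PFU/cell; 72 h 37C; OneGlo luminescence after 5 min RT; norm. to buffer vs Salinomycin 10uM.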
MARV entry inh = qHTS for inhibitors of binding or entry into cells for Marburg Virus; Marburg virus pseudotyped entry inhibition, cell reporter; Potency, µM (titrated, usually from 37.8 µM), usual class: inhibitors; 300,000 compounds, 1.8% hits; AID 540276, 2011; calls by dose curve; tested in HEK293 cells
Of the large screens only hits and unclear results are named; the others gave an inactive call.

NC(=O)C1CCN(CC(O)COc2ccc(-c3ccccc3)cc2)CC1 (stereo unspecified)	HCV inh 10µM, MARV entry inh inconclusive
CCn1c(C)nc2cc(C(=O)OC(C(F)(F)C(F)F)C(F)(F)C(F)F)ccc21	HCV inh inconclusive, Lassa entry inh inconclusive, MARV entry inh 14µM
O=C(c1cc(C(F)(F)F)cc(C(F)(F)F)c1)N1CCC2(CCCN(c3ccccc3)C2)CC1	none (no result: HCV inh, Lassa entry inh, SARS PLP yeast, HCMV inh, MARV entry inh)
Cc1cccc2c1N[C@H](/C=C/C(=O)OC(C)(C)C)C2	none (no result: FMDV antiviral, HCV inh, Lassa entry inh, SARS PLP yeast, MARV entry inh)
c1ccc(COc2ccc(OCCCN3CCCC3)cc2)cc1	HCV inh 10µM, Lassa entry inh inconclusive, MARV entry inh 13µM
O=[N+]([O-])c1cc([N+](=O)[O-])c2cc3ccccc3nc2c1	FMDV antiviral 28µM, HCV inh inconclusive, Lassa entry inh inconclusive, MARV entry inh inconclusive
COc1ccccc1-c1nc(NCCN2CCOCC2)c2ccccc2n1	none (no result: HCV inh, Lassa entry inh, SARS PLP yeast, HCMV inh, MARV entry inh)
Cc1ccc(N2CC(NC(=O)C(=O)c3c[nH]c4ccccc34)CC2=O)cc1 (stereo unspecified)	none (no result: HCV inh, SARS PLP yeast, MARV entry inh)
O=C(CSc1c2c(nc3cc(Cl)ccc13)CCCC2)NCCCN1CCOCC1	FMDV antiviral inconclusive, HCV inh inconclusive (no result: Lassa entry inh, MARV entry inh)
CN1/C(=C\C(=O)C[n+]2cccc(C(N)=O)c2)C(C)(C)c2ccccc21	none
C=C1C(=O)[C@]23C[C@H]1CCC2[C@@]1(C)C(C[C@@H]3O)[C@](C)(C(=O)OC)CC[C@@H]1O (stereo partly specified)	FMDV antiviral 20µM, HCMV inh -102 (no result: HCV inh, Lassa entry inh, SARS PLP yeast, MARV entry inh)
Cc1ccc(CNC(=O)c2nc(S(=O)(=O)Cc3ccc(C)cc3)ncc2Cl)cc1	Lassa entry inh inconclusive, MARV entry inh inconclusive (no result: HCV inh, SARS PLP yeast)
CC1CN(CC(=O)NCCc2ccncc2)Cc2ccccc2O1 (stereo unspecified)	none (no result: HCV inh, Lassa entry inh, SARS PLP yeast, HCMV inh, MARV entry inh)
CCCCc1c(-c2ccccc2OC)ncn1CCc1ccc(OC)cc1	FMDV antiviral 22µM, HCMV inh -64 (no result: HCV inh, Lassa entry inh, SARS PLP yeast, MARV entry inh)
COc1cc(/C=C2\C(=O)ON=C2c2ccccc2)cc(OC)c1OC	FMDV antiviral 25.1µM
CCOc1ccc(NC(=S)N2CCC(NC(=O)c3ccco3)CC2)cc1	none
CCCn1c(=O)c(C(=O)NCc2ccc(OC)c(OC)c2)c(O)c2ccccc21	FMDV antiviral inconclusive, HCV inh 14µM
O=C1CN=C(c2ccccc2Cl)c2cc(Br)ccc2N1	Lassa entry inh inconclusive, MARV entry inh inconclusive (no result: SARS PLP yeast)
CCCN(C(=O)c1ccc2c(SCC(=O)O)c3c(nc2c1)CCC3)c1cccc(C)c1	HCMV inh -60 (no result: Lassa entry inh, MARV entry inh)
CCC(c1ccc(O)c(O)c1)C(CC)c1ccc(O)c(O)c1 (stereo unspecified)	HCV inh 13µM, Lassa entry inh inconclusive, MARV entry inh inconclusive (no result: SARS PLP yeast, HCMV inh)
COc1ccccc1-c1ccc(C(=O)NCCN2CCOCC2)c(N2CCN(c3ccccc3F)CC2)n1	none (no result: HCV inh, Lassa entry inh, SARS PLP yeast, HCMV inh, MARV entry inh)
CSc1nc(N(C)NC(=O)c2ccc(F)cc2)c2ccccc2n1	HCV inh inconclusive, Lassa entry inh inconclusive, MARV entry inh 1.3µM
O=C(NCC(=O)N1CCN(Cc2ccccc2)CC1)c1ccc(Cl)cc1	FMDV antiviral inconclusive, HCV inh inconclusive, HCMV inh -62 (no result: Lassa entry inh, MARV entry inh)
Cc1ccc2nsnc2c1S(=O)(=O)N1CCN(C)CC1	none
COc1ccc(C2CC(c3cccc(Cl)c3)=NN2c2ccc(S(N)(=O)=O)cc2)cc1 (stereo unspecified)	FMDV antiviral inconclusive, HCV inh 13µM (no result: Lassa entry inh, MARV entry inh)
COC1=C(C)C(=O)C2=C(C1=O)C1C3CC4=C(C(=O)C(OC)=C(C)C4=O)C(CNC(=O)C(C)=O)N3C(C#N)C(C2)N1C (stereo unspecified)	FMDV antiviral inconclusive, HCV inh inconclusive, Lassa entry inh inconclusive, HCMV inh -97, MARV entry inh inconclusive (no result: SARS PLP yeast)
c1coc(CNc2c3c(nc4ncnn24)CCCC3)c1	none
Cc1cccc(C)c1OCC(=O)Nc1ccc2c(c1)OCCO2	none (no result: Lassa entry inh, MARV entry inh)
O=C(c1cc(COc2ccc(F)cc2F)on1)N1CCSCC1	Lassa entry inh inconclusive, MARV entry inh inconclusive
Cn1nc(C(=O)N2CCCC2)c2ccccc2c1=O	MARV entry inh inconclusive
CCOC(=O)/C(C#N)=C1/C=C(C)NC(c2ccccc2O)=N1	FMDV antiviral inconclusive, HCV inh inconclusive, Lassa entry inh inconclusive, HCMV inh -103, MARV entry inh inconclusive
COc1ccc(NC(=O)c2ncoc2-c2ccco2)cc1Cl	none (no result: HCV inh, SARS PLP yeast, MARV entry inh)
CCCCn1c2nc3ccccc3nc2c2c(=O)n(C(C)CC)cnc21 (stereo unspecified)	MARV entry inh inconclusive
CCc1nn(CC(=O)N(C)C2CCCCC2)c(=O)c2cc3cc(C)ccc3n12	none (no result: Lassa entry inh, MARV entry inh)
COc1ccc(OCC(NS(=O)(=O)c2ccc(-n3cnnn3)cc2)C(C)C)cc1 (stereo unspecified)	HCV inh 39.8µM (no result: Lassa entry inh, MARV entry inh)
CCCc1nc(SCC(=O)N2CCCc3ccccc32)c2c(=O)n(C)c(=O)n(C)c2n1	HCV inh 10µM (no result: Lassa entry inh, HCMV inh)
CC(=O)Oc1ccccc1/C=C1\CCOC1=O	HCMV inh -62 (no result: FMDV antiviral)
Cn1c(C(C(=O)NCC2CCCO2)N(CCc2ccccc2)C(=O)Cn2nnc3ccccc32)nc2ccccc21 (stereo unspecified)	Lassa entry inh inconclusive, HCMV inh -65
O=C(CSc1ncn[nH]1)N1N=C2/C(=C/c3ccccc3)CCCC2C1c1ccccc1 (stereo unspecified)	SARS PLP yeast inconclusive, HCMV inh -90 (no result: Lassa entry inh)
CN(CCCC(=O)Nc1ccccc1F)S(=O)(=O)c1ccc(F)cc1	HCMV inh -61
COc1ccccc1OC(=O)c1ccc(SC)cc1OC	HCV inh inconclusive, Lassa entry inh 10µM, MARV entry inh inconclusive
O=C(c1cccc(Cl)c1)N1CCCC(c2ccc(Cl)cc2)=N1	HCV inh 7.9µM, Lassa entry inh inconclusive (no result: FMDV antiviral)
CCc1ncc(CN2CCCC(C(=O)Nc3cccc(-c4cccc(C)c4)c3)C2)cn1 (stereo unspecified)	MARV entry inh inconclusive
O=C(COc1ccc2ccc(=O)oc2c1)NCCc1c[nH]c2ccc(F)cc12	FMDV antiviral inconclusive (no result: Lassa entry inh, MARV entry inh)
CCOC(=O)C(C)NC(=O)C1CCN(c2ncnc3c2nc2n3CCCCC2)CC1 (stereo unspecified)	HCMV inh -84.5 (no result: HCV inh, SARS PLP yeast, MARV entry inh)
Oc1ccc2c(c1)c1ccccc1c1ncccc21	HCV inh 11µM (no result: SARS PLP yeast)
CC(=O)S[C@@H]1CC2=CC(=O)CC[C@@]2(C)[C@H]2CC[C@]3(C)[C@H](CC[C@@]34CCC(=O)O4)[C@H]12	none (no result: FMDV antiviral, HCV inh, Lassa entry inh, SARS PLP yeast, HCMV inh)
Cc1cccc(C2=Nc3ccccc3N=C(c3cc(Cl)ccc3O)C2)c1	none (no result: HCV inh, SARS PLP yeast, MARV entry inh)
